Assay outcomes from PubChem.
Compounds with a hit are over-represented: about 2.8% of the library has one in this group of screens.
Mcl1-Noxa inh: Mcl-1/Noxa interaction inhibition; hit rate 1.5% among 220,000; Q07820; inhibition, % at 21.7 µM; TR-FRET Mcl-1/Noxa peptide binding, 2 h;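 active = compounds that cut the protein-peptide binding signal by more than 50% relative to plate controls in a single-dose test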;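 also: His-tagged Mcl-1 with rhodamine Noxa BH3 peptide and terbium anti-His antibody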
Target sequence (Q07820 whole entry, looked up): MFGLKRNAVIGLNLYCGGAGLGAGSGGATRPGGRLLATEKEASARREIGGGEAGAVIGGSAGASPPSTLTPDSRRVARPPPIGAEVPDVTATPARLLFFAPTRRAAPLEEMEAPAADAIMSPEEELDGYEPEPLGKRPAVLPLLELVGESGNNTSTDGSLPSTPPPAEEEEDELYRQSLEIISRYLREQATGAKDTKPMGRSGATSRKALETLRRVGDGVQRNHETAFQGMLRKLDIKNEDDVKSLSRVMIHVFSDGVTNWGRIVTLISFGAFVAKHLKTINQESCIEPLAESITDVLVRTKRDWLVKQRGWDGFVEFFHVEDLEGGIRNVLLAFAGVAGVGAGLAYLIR
Mcl1 Bid PPI: disrupts binding of human Mcl-1 to Bid peptide; hit rate 0.97% among 220,000; TR-FRET Mcl-1/Bid-Dy647 peptide binding, 1536-well; AID 1021; inhibition, % at 21.7 µM;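 active = compounds that cut the binding signal by more than half at the single screening dose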;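 also: His-tagged Mcl-1 with europium anti-His antibody binding Bid BH3 peptide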
L929 necroptosis: blocks zVAD induced death of L929 cells; L929 zVAD necroptosis rescue, ATP luminescence, 24 h; with zVAD 60 µM; viability rescue, % at 10 µM; AID 1377; hit rate 0.38% among 220,000;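 active = activation, scaled between plate controls, above about 75%, limit read from the data; inactive = activation under that limit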
Mcl-1 Bim block: human Bim-Mcl-1 interaction inhibition. Q07820. Bead-based flow cytometry, Bim peptide-Mcl-1 binding. inhibition, % at 10 µM. hit rate 0.1% among 190,000; in the data active = inhibition above about 40%
Calpain2 inh: calpain II (pig) inhibition | purified calpain II, fluorogenic peptide substrate, 30 min | inhibition, % at 16 µM | hit rate 0.37% among 220,000 | AID 1236;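 active = inhibition above about 50%, limit read from the data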
TNF death inh: inhibitors of TNF-alpha induced necroptosis in Jurkat FADD-/- cells; AID 463075; Jurkat FADD-/- TNF necroptosis rescue, ATP luminescence, 24 h; 0 = TNF only, 100 = no-TNF cells; activation (protection from cell death), % at 10 µM; hit rate 0.068% among 220,000;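 active = activation, meaning protection from cell death, of at least 50% relative to plate controls; inactive = activation below 50%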;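 also: necroptosis triggered by 40 ng/mL TNF-alpha added together with compound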
Of the large screens only hits and unclear results are named; the others gave an inactive call; ! = repeats disagree.

CN(C)c1ccc(N=C/C=C2/N(C)c3ccccc3C2(C)C)cc1	Mcl1-Noxa inh 64
CCOC(=O)C1CCN(C(=O)Nc2c(-c3ccccc3)noc2C)CC1	none (no result: Mcl-1 Bim block)
Cc1nc(Nc2nc3ccccc3o2)nc(C)c1C	none
NC(=O)Oc1cccc(OC(N)=O)c1	none (no result: Mcl-1 Bim block)
COc1ccccc1CNC(=O)CSCc1cnn(-c2ccccc2)c1-n1cccc1	none
CCOC(=O)C1=C(C)N=C2SCCC(=O)N2[C@@H]1c1cccs1	none (no result: Mcl-1 Bim block)
CCOC(=O)C1(Cc2ccccc2C(F)(F)F)CCN(C2CCN(C(C)C)CC2)CC1	none
CCOC(=O)CSc1nc(C2CC2)cc(-c2ccc(Cl)cc2)c1C#N	Mcl1 Bid PPI 97
Cc1ccc(Nc2cc(C)c3c(O)cccc3n2)cc1C	Mcl1-Noxa inh 54 (no result: Mcl-1 Bim block)
COc1cc(NC(=O)c2cccs2)c(C(=O)OCC(=O)NCc2ccco2)cc1OC	Mcl1-Noxa inh 63
Fc1ccc(C2=Nc3cccc4cccc(c34)N2)cc1	none
CN1CCN(C(=S)c2cn(Cc3ccccc3F)c3ccccc23)CC1	Mcl1 Bid PPI 86
COc1ccc(OCCN2C(=O)NC3(CCc4ccccc4C3)C2=O)cc1 (centres undefined)	none
O=C(N/N=C/c1ccc(N2CCOCC2)s1)c1ccccc1Br	none
FC(F)(F)c1cccc(Cc2noc(CN3CCC(c4ccncc4)CC3)n2)c1	none
CNC(=S)N(Cc1ccc(Cl)cc1)Cc1cccs1	none (no result: Mcl-1 Bim block)
O=C(O)CCc1nn2c3ccccc3nc2n(Cc2ccccc2)c1=O	none
O=C(Nc1ccccc1)c1cccc(N2C(=O)CCC2=O)c1	none
O=C(Nc1ccc(Cl)c(Cl)c1)OCCNC(=O)c1cccc(Cl)c1	Calpain2 inh 65
CCOC(=O)c1nn(-c2ccc(F)cc2)c2c1CC/C2=C/c1ccccc1	none
Cc1cccc(NC(=O)CN2C(=O)N/C(=C/c3ccc(C)o3)C2=O)c1	Mcl1-Noxa inh 85
CC(C)c1ccc(CNc2ccc([N+](=O)[O-])cn2)cc1	Calpain2 inh 93.7
COc1cc(-c2nc(-c3ccccc3)c(-c3cccs3)[nH]2)cc(OC)c1O	Mcl1-Noxa inh 54.7
NNC(=O)CCCCCCCCCCOCCCCO	none (no result: Mcl-1 Bim block)
CCOC(=O)c1cc(-c2ccco2)nc2c1c(C)nn2-c1cccc(Cl)c1	Mcl1-Noxa inh 77.5
CCOc1ccc(CN2CCN(C(=O)c3cccc(F)c3)CC2)cc1	Mcl1 Bid PPI 66
CN1CCC/C1=C/C=C1\SC(=S)NC1=O	Calpain2 inh 60
CC(O)CNc1nc(Cl)c(C#N)s1 (centres undefined)	none
COc1ccc(NC(=O)CN2C(=O)/C(=C3\SC(=S)N(C4CCS(=O)(=O)C4)C3=O)c3ccccc32)cc1 (centres undefined)	Mcl1-Noxa inh 89.1, Mcl1 Bid PPI 90.7, Calpain2 inh 56.4 (no result: Mcl-1 Bim block)
C/C=C(\C)CN1CCN(c2cccc(C)c2C)CC1	none
O=S(=O)(c1ccc(Br)cc1)c1cnc2ccccc2n1	none
CCOC(=O)N1CCC(n2c(SCC(=O)Nc3nccs3)nc3ccsc3c2=O)CC1	none
C/C=C\C=C/C(=O)Nc1cccc(C2=NOC3(C2)C[C@H](C(N)=O)N(C(=O)c2ccc(OC)cc2)C3)c1 (some centres undefined)	Mcl1-Noxa inh 62.6 (no result: Mcl-1 Bim block)
Cc1cc(C)c(C)c(S(=O)(=O)N2CCN(CC(=O)NC(=O)NCc3ccccc3)CC2)c1C	Mcl-1 Bim block 61.0
Cc1ccc(N=Nc2ccc(N)cc2C)c(S(N)(=O)=O)c1	Mcl1-Noxa inh 52 (no result: Mcl-1 Bim block)
Cc1ccc(NC(=O)C(=O)NCc2ccncc2)cc1	none
COc1cc(NC(=O)c2cccnc2)ccc1-c1cc2ccccc2oc1=O	Mcl1-Noxa inh 50.6
O=C(O[C@@H]1Cc2c(O)cc(O)cc2O[C@@H]1c1cc(O)c(O)c(O)c1)c1cc(O)c(O)c(O)c1	Mcl1-Noxa inh 95 (no result: L929 necroptosis, TNF death inh)
O=P(OC1CCCCC1)(OC1CCCCC1)C(O)c1ccccc1 (centres undefined)	none
COc1ccc(/C=C/C(=O)c2cc(Br)ccc2O)cc1OC	none
O=C(Cc1cccs1)N/N=C/C=C/c1ccco1	Mcl1-Noxa inh 70.3
O=C(Cn1nc(-c2ccc3c(c2)OCCO3)ccc1=O)Nc1cccc(NC(=O)c2ccccn2)c1	Calpain2 inh 62
Oc1c(Cl)cc(Cl)cc1Sc1cc(Cl)cc(Cl)c1O	Mcl1-Noxa inh 117.1, Mcl1 Bid PPI 98.7
O=C(NC(=S)Nc1cc(-c2nc3ccccc3[nH]2)ccc1Cl)c1ccc2c(c1)OCO2	Mcl1 Bid PPI 59
COc1ccc(CNc2ncnc3c2[nH]c2cc(OC)c(OC)cc23)cc1	Mcl1-Noxa inh 52 (no result: Mcl-1 Bim block)
COc1ccccc1NC(=O)c1c(N=Cc2cccc([N+](=O)[O-])c2)cnn1C	none (no result: Mcl-1 Bim block)
COc1cc(CN2CCN(C(=O)CC(C)C)CC2)cc(OC)c1O	Mcl1 Bid PPI 51
S=c1[nH]c(-c2ccccc2)cn1/N=C/c1ccccc1Br	none
C#Cc1ccc(C(=O)Nc2cc(C(N)=O)ccc2N2CCOCC2)cc1	Mcl1-Noxa inh 51
CCc1cc2c(SCC#N)ncnc2s1	none
Oc1cc2c(cc1O)C1c3ccc(O)c(O)c3OCC1(O)C2 (centres undefined)	Mcl1-Noxa inh 82.3
CC(C)(C)c1ccc(CNc2ccc([N+](=O)[O-])cn2)cc1	Calpain2 inh 78.6
COc1cc2[nH]c(=O)c(C(=O)NCCCN3CCOCC3)c(O)c2cc1OC	Mcl1-Noxa inh 67.5
[O-][n+]1c2c(nn1-c1ccccc1)/C(=N/O)CCC2	none
O=C(NCc1ccccc1)c1ccc2c(=O)[nH]c3c(C(=O)NCC4CCCO4)sc(=S)n3c2c1 (centres undefined)	Mcl1-Noxa inh 64
CCCC1(CCC)NC(=O)N(CC(=O)c2cc(C)n(-c3ccc4c(c3)OCO4)c2C)C1=O	Mcl1 Bid PPI 51
Oc1c(Br)cc(Cl)cc1C=Nc1ccc(N2CCOCC2)cc1	none
Cc1cccc(-c2nc(Nc3ccc(N4CCOCC4)cc3)c3ccccc3n2)c1	Mcl1-Noxa inh 81.5
COc1cc(OC)cc(-c2cc3nc(C)c(CCC(=O)O)c(C)n3n2)c1	Mcl1 Bid PPI 62
O=C(Nc1nc(=S)ss1)c1c(F)cccc1F	none
CCCC(C)C(=O)OCC(=O)Nc1ccc(Br)cc1 (centres undefined)	none
CCOC(=S)SCC(=O)Nc1ncc(C)s1	none (no result: Mcl-1 Bim block)
COc1ccc(C(c2c(C)[nH]n(C(N)=S)c2=O)C(C#N)C#N)cc1 (centres undefined)	none
O=C(NNC(=O)C12CC3CC(CC(C3)C1)C2)c1ccco1	Mcl-1 Bim block 88
CCN1CCCc2cc(CN(CCN3CCOCC3)C(=S)Nc3ccc(OC)c(OC)c3)ccc21	none
COCCn1nnnc1CN(Cc1ccco1)Cc1cc2cc3c(cc2[nH]c1=O)OCO3	Mcl-1 Bim block 43
COc1ccc(N2CCN(c3oc(COc4ccc(Cl)cc4Cl)nc3C#N)CC2)cc1	Calpain2 inh 51.2
O=C(Nc1ccc2c(c1)OCCO2)c1ccccn1	none
